From PubChem BioAssay (Tox21)
Records with an inconclusive call do not appear. Where a call stands in place of a potency, no number is given. Active and inactive are the calls of the source. Unless noted, calls follow the shape of the dose curve; as a rule, active = well fitted curve in the direction sought with a large enough effect in the repeat runs; inconclusive = weak or mixed curves; inactive = no such curve, though single readings can be large; an effect the other way counts as inactive or inconclusive.

Legend:
[1] = qHTS assay to identify small molecule antagonists of the estrogen related receptor (ERR) signaling pathway from Tox21 library - cell viability counter screen (AID 1224834); also: nearly all actives have a fitted effect of over 30% in size; also: potency is read from the fitted curve at half-maximal effect
How it was run: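 Fluorescence from CellTiter-Fluor gives the viability read-out, taken 30 min after reagent addition. Before that, ERR cells seeded 6 h earlier were incubated with compounds for 17.5 h at 37 C.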

[2] = target: Luciferin 4-monooxygenase (Photinus pyralis) (UniProt P08659); assay: qHTS assay to identify small molecule inhibitors of firefly luciferase (AID 1224835); also: nearly all actives have a fitted effect of over 25% in size; also: potency is read from the fitted curve at half-maximal effect
How it was run: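 Inhibition of purified Photinus luciferase is measured by luminescence. Substrate levels (D-luciferin, ATP) sit at their KM values. Each compound is tested in a concentration series.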

[3] = qHTS assay to identify small molecule agonists of the constitutive androstane receptor (CAR) signaling pathway - cell viability counter screen (AID 1224836); also: series mostly up to about 92 µM; nearly all actives have a fitted effect of over 45% in size
How it was run: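 Double-stable HepG2 hepatoma cells (hCAR plus CYP2B6-2.2kb) are treated for 23 h at 37 C with test compounds in 15-point concentration series. PK11195 at 0.75 uM final is co-added. Cell viability is quantified by CellTiter-Fluor.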

[4] = qHTS assay to identify small molecule antagonists of the constitutive androstane receptor (CAR) signaling pathway - cell viability counter screen (AID 1224837); also: nearly all actives have a fitted effect of over 45% in size; also: potency is read from the fitted curve at half-maximal effect
How it was run: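 HepG2-CYP2B6-hCAR cells, 2500/well, 4 hr pre-incubation; compound titration, 15 conc.; CITCO 50 nM final; 23 hr, 37 C/5% CO2; CellTiter-Fluor, fluorescence intensity.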

[5] = qHTS assay to identify small molecule antagonists of the estrogen related receptor signaling pathway with the pleiotropic PPARgamma coactivator (PGC) from Tox21 10K library - cell viability counter screen (AID 1224840; active = well fitted cell-killing curve with a large enough effect in the repeat runs, not every such curve was filed as active; also: nearly all actives have a fitted effect of over 40% in size; also: potency is read from the fitted curve at half-maximal effect)
How it was run: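 PGC/ERR cells, 2,000/well; 6 h pre-incubation 37 C/5% CO2; cpd in DMSO via pin tool; 17.5 h 37 C; CellTiter-Fluor, 30 min; fluorescence.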

[6] = target: Thyrotropin receptor (Homo sapiens) (UniProt P16473); assay: qHTS assay to identify small molecule agonists of the thyroid stimulating hormone receptor (TSHR) signaling pathway (AID 1224843; calls by dose curve; also: nearly all actives have a fitted effect of over 45% in size)
How it was run: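 HEK293 cells stably bearing the thyrotropin receptor were plated at 800 cells/well and challenged with compound (30 min, RT). Accumulated cAMP was quantified via cAMP-d2 competing for cryptate-tagged antibody.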

[7] = target: Nuclear receptor subfamily 1 group I member 3 (Homo sapiens) (UniProt Q14994); assay: qHTS assay to identify small molecule antagonists of the constitutive androstane receptor (CAR) signaling pathway (AID 1224838);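 also: HepG2 cells stably expressing hCAR with CYP2B6 luciferase reporter stimulated by CITCO; nearly all actives have a fitted effect of over 40% in size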; also: potency is read from the fitted curve at half-maximal effect
How it was run: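 HepG2-CYP2B6-hCAR cells; 4 h pre-incubation; cpd (15 conc) + CITCO 50 nM final; 24 h, 37 C/5% CO2; ONE-Glo, luminescence.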

[8] = target: Nuclear receptor subfamily 1 group I member 3 (Homo sapiens) (UniProt Q14994); assay: qHTS assay to identify small molecule agonists of the constitutive androstane receptor (CAR) signaling pathway (AID 1224839); also: nearly all actives have a fitted effect of over 15% in size; also: potency is read from the fitted curve at half-maximal effect
How it was run: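 Readout: firefly luciferase luminescence via ONE-Glo. System: HepG2 double-stable for hCAR and CYP2B6-2.2kb. Conditions: 15-point compound titration, PK11195 at 0.75 uM final, 24 h incubation.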

[9] = qHTS assay to identify small molecule antagonists of the estrogen related receptor signaling pathway with the pleiotropic PPARgamma coactivator (PGC) from Tox21 10K library (AID 1224841; call rule not given here; also: actives are mostly falling curves and most rising ones were filed inactive; nearly all actives have a fitted effect of over 50% in size; also: potency is read from the fitted curve at half-maximal effect)
How it was run: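 PGC/ERR cell line, 2,000 cells/well; 6 h pre-incubation 37 C/5% CO2; compounds (DMSO) pinned in; 18 h, 37 C; One-Glo, 30 min RT; luminescence.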

[10] = qHTS assay to identify small molecule agonists of the estrogen related receptor signaling pathway with the pleiotropic PPARgamma coactivator (PGC) from Tox21 10K library (AID 1224842); also: nearly all actives have a fitted effect of over 15% in size; also: potency is read from the fitted curve at half-maximal effect
How it was run: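 Luminescence from One-Glo (30 min, room temperature) measured after PGC/ERR cells had 18 h at 37 C with pinned compound (23 nL in DMSO). Cells had been seeded at 2,000 per well and pre-incubated 6 h.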

Chain of Nuclear receptor subfamily 1 group I member 3 (Homo sapiens) (Q14994 whole entry, looked up): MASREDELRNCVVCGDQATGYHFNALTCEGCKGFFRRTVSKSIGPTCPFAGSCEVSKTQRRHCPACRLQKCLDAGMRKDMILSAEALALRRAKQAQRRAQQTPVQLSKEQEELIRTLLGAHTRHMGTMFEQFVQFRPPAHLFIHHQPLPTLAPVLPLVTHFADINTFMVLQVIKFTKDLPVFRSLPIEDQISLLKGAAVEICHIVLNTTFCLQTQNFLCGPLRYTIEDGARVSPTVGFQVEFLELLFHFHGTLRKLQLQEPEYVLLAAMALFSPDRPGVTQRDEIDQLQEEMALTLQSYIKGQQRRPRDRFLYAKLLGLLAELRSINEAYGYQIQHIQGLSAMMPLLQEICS
Chain of Luciferin 4-monooxygenase (Photinus pyralis) (P08659 whole entry, looked up): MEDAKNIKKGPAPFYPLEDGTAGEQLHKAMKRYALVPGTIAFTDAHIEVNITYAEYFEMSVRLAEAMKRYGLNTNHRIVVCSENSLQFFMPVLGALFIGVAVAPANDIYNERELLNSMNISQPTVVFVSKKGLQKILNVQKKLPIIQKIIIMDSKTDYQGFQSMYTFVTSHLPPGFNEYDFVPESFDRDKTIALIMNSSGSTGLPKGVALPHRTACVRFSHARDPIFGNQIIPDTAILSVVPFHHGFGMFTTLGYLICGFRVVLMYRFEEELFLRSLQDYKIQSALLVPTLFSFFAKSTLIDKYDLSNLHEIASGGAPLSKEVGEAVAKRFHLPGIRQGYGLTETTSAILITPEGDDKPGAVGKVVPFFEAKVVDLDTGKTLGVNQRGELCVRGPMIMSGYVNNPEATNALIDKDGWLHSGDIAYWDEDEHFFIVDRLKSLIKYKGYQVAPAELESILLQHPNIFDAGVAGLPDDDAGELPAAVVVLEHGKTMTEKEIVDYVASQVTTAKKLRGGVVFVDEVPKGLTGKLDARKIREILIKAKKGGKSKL
Chain of Thyrotropin receptor (Homo sapiens) (P16473 whole entry, looked up): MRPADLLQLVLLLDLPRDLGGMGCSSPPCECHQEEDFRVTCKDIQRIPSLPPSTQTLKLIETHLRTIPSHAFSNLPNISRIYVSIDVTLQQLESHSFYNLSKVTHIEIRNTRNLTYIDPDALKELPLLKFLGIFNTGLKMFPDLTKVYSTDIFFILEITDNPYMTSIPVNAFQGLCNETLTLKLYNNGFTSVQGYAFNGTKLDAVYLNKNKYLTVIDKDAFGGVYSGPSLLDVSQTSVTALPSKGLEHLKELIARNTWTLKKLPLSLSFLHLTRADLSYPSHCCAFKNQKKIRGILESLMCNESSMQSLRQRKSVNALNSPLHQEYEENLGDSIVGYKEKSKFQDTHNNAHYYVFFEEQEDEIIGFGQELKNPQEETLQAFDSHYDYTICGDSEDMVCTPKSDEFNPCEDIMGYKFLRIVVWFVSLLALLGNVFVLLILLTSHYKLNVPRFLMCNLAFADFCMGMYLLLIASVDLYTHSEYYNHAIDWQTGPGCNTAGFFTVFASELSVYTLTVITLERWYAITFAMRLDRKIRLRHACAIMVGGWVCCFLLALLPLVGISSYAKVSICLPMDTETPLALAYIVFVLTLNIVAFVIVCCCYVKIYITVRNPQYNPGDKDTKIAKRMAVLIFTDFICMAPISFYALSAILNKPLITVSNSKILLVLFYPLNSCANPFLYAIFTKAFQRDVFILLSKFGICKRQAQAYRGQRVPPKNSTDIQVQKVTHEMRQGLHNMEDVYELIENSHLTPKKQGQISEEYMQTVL

Row | SMILES | Potency [1] | Potency [2] | Potency [3] | Potency [4] | Potency [5] | Potency [6] | Potency [7] | Potency [8] | Potency [9] | Potency [10]
1 | O=C(O)Cc1ccc2c(c1)C(=O)c1ccccc1CO2 | inactive | 30.9 µM (active) | inactive | inactive | inactive | inactive |  |  |  | 
2 | O=[N+]([O-])c1cccc(C(F)(F)F)c1 | inactive | inactive | inactive | inactive | inactive | inactive |  |  |  | 
3 | CC(C)NC[C@@H](O)COc1ccc(CC(N)=O)cc1 | inactive | inactive | inactive | inactive | inactive | inactive |  |  |  | 
4 | CC(=O)CC(=O)Nc1ccc(S(=O)(=O)O)cc1 | inactive | inactive | inactive | inactive | inactive | inactive |  |  |  | 
5 | CNc1ccc([N+](=O)[O-])cc1 | 43.4 µM (active) | 40 µM (active) |  | 48.7 µM (active) | 48.7 µM (active) | inactive | inactive | inactive | inactive | inactive
6 | O=C(c1ccc(O)c(O)c1)c1ccc(O)cc1O |  | 70.9 µM (active) | inactive | inactive |  | inactive | inactive | inactive | 68.5 µM (active) | inactive
7 | CCCC(=O)OCCc1ccccc1 |  | 79.6 µM (active) | inactive | inactive | inactive | inactive | inactive | inactive |  | 
8 | CC1=CCC(=C(C)C)CC1 |  | inactive | inactive | inactive | inactive |  | inactive | inactive |  | 
9 | C=CC(=O)OCCOC(=O)C=C |  | inactive | inactive | inactive | inactive | inactive | inactive | inactive |  | 
10 | CCCCCCCCCCCCOC(=O)c1ccc(O)cc1 |  | inactive | inactive | inactive | inactive |  | inactive | inactive |  | 
11 | CC(C)(C)c1csc(-c2cc3cc(OCc4ccccc4CC(=O)O)ccc3o2)n1 |  | 5.03 µM (active) | inactive | inactive | inactive | inactive | inactive |  |  | 
12 | CC1(C)CC(O)CC(C)(C)N1 |  | inactive | inactive | inactive | inactive | inactive | inactive | inactive |  | 
13 | CCCCCC(C)OC(=O)COc1ccc(Cl)c2cccnc12 (centres undefined) |  | inactive | inactive | inactive | inactive |  | inactive | inactive |  | 
14 | CC1(C)CCC[C@]2(C)[C@H]3CCO[C@]3(C)CC[C@@H]12 |  | inactive | inactive | inactive | inactive | inactive | inactive | inactive | inactive | inactive
15 | CCN(CCN)c1cccc(C)c1 |  | inactive | inactive | inactive | inactive | inactive | inactive | inactive | inactive | inactive
16 | CC[C@H](C)COC(=O)/C=C/c1ccc(N=Cc2ccc(OC)cc2)cc1 |  | 4.47 µM (active) | inactive | inactive | inactive | inactive | inactive | 24.3 µM (active) |  | 
17 | CCN1C(=O)c2ccccc2C1Nc1ccc(OCCN2CCCCC2)cc1 (centres undefined) |  | inactive | inactive | inactive | inactive | inactive | inactive | inactive |  | 
18 | O=C1CCc2ccc(OCCCCN3CCN(c4cccc(Cl)c4Cl)CC3)cc2N1 | 26.6 µM (active) |  |  |  |  |  | inactive | inactive | 11.9 µM (active) | inactive
19 | CCCNCCC |  | inactive | inactive | inactive | inactive | inactive | inactive | inactive |  | 
20 | CCC(COC(=O)CCS)(COC(=O)CCS)COC(=O)CCS |  | inactive | inactive | inactive | inactive | inactive | inactive | inactive | inactive | inactive
21 | O=C(O)c1cc(-c2ccc(F)cc2F)ccc1O |  | 34.7 µM (active) | inactive | inactive | inactive |  | inactive |  | 9.44 µM (active) | inactive
22 | COc1c(C)c2c(c(O)c1C/C=C(\C)CCC(=O)OCCN1CCOCC1)C(=O)OC2 |  | inactive | inactive | inactive | inactive | inactive | 1.06 µM (active) | inactive | inactive | 237 nM (active)
23 | COC(C)=O |  | inactive | inactive | inactive | inactive |  | inactive | inactive |  | 
24 | CCCCCCCCCCC[C@@H](C[C@@H]1OC(=O)[C@H]1CCCCCC)OC(=O)[C@H](CC(C)C)NC=O |  | inactive | inactive | inactive | inactive | inactive | inactive | inactive |  | 
25 | OC1CCC(C2CCCCC2)CC1 (centres undefined) | inactive |  | inactive | inactive | inactive |  |  |  | inactive | inactive
